The campaign covered roughly 48,000 compounds. About 13,000 (27%) showed an effect of 50% or more. This is one part of the list.
tested on: Wolbachia pipientis; assay: Anti-Wolbachia Cell-Based Screen; format: functional; set-up: scale not given: in the data most compounds retested in dose-response had high values; conditions: 5 µM

Compound | Percent Effect
COc1cc(-c2nc3c([nH]2)CCCNC3=O)ccc1O | 101.7%
Cc1ccc(CN2CCOC3(COCCN(S(C)(=O)=O)C3)C2)s1.O=C(O)C(F)(F)F (configuration not stated) | -6.803%
Cn1ccc(CNC(=O)N2CCC(C3(C)OCCO3)CC2)c1 | 7.37%
CN1CCOC(CNCCc2ccccn2)C1 (configuration not stated) | -2.338%
COCCN1CCCN(C(=O)c2scnc2C)CC1 | 111.8%
Cn1cc(CN2CC[C@H]3O[C@H](C(=O)NCc4ccco4)CC[C@H]32)cn1.O=C(O)C(F)(F)F | -21.14%
COc1cc(C(=O)NC2COc3ccccc3C2)ccc1OCC(N)=O (configuration not stated) | 16.72%
CCc1nnsc1-c1nc(C(C)C)nn1-c1ccc2c(c1)OCO2 | 11.97%
COCc1cccc(NS(=O)(=O)c2cc(C(=O)O)cs2)c1 | -2.674%
Cc1cc2c(cc1C)C(NCc1nnc3n1CCCCC3)CCCO2 (configuration not stated) | 3.518%
CCSc1ccc(NC(=O)NC(C)c2ccncc2)cn1 (configuration not stated) | 4.069%
Cc1nc(CCNC(=O)NC2CCN(c3ncccn3)CC2)cs1 | 9.255%
COc1ccc(OCc2cc(C(=O)N3CCC(O)CC3)n[nH]2)c(Cl)c1 | 8.523%
Clc1ccc(CN(CCN2CCOCC2)Cc2cccnc2)cc1Cl | 180.4%
Oc1ccc([C@H]2Oc3cc(O)cc(O)c3C[C@@H]2O)cc1 | 2.317%
O=C(CSc1ccccc1)N1CCc2c(ncnc2N2CCOCC2)C1 | 3.982%
CC(=O)N1CCC(c2nc3ccc(-c4ccnn4C)cn3n2)CC1.O=C(O)C(F)(F)F | 79.91%
CN(C)C1CCCN(C(=O)CCc2csc(N)n2)CC1 (configuration not stated) | -10.57%
Cn1cc2ncn(CCNc3cccnc3)c(=O)c2n1 | -8.591%
COc1cccc(CNc2nc(O)cc(C3CC(=O)N(C)C3)n2)c1 (configuration not stated) | -3.669%
CCC(C)n1cnc(S(=O)(=O)N(Cc2cccnc2)C(C)C)c1 (configuration not stated) | 3.048%
COCCN1CCc2cc(C(=O)NC(C)C)c(NCC(C)C)nc2CC1.O=C(O)C(F)(F)F.O=C(O)C(F)(F)F | 1.817%
CNC(=O)N1CCOC(C)(c2cnn(C)c2)C1 (configuration not stated) | -1.831%
Cc1cc(-c2cnc(NCc3ccccn3)nc2C(C)C)on1 | 93.57%
COc1cc(CNC(=O)C(C)SC)cc(Br)c1OC (configuration not stated) | 11.13%
COCc1cc(N2CCOCC2)n2nccc2n1 | 9.055%

Compound | Percent Effect
Cc1nccc(C2CN(Cc3ccc(-c4ccccc4C(=O)O)o3)C2)n1 | 137.2%
Cc1nc(C2CCCN(C(=O)Cn3ccccc3=O)C2)no1 (configuration not stated) | -7.453%
CC(=O)N1CCCC(c2ccc(CO)c(-c3c(C)noc3C)n2)C1 (configuration not stated) | 98.56%
O=C(c1cccs1)N1CCC(n2nc(-c3ccco3)ccc2=O)CC1 | -4.214%
O=S(=O)(Nc1cnn(C2CCOCC2)c1)c1ccc(F)c(F)c1 | -11.58%
COc1c(CNC2CCCc3ccccc32)c(C)nn1C (configuration not stated) | -3.62%
CC(CNc1nccc(C(C)C)n1)Oc1cccnc1 (configuration not stated) | 15.19%
O=C(CO)N1CCC2(CC1)CC(=O)N(Cc1cc(F)cc(F)c1)C2 | 130.8%
Cn1cc(CN2CC[C@H]3O[C@H](C(=O)Nc4cnccn4)CC[C@H]32)cn1.O=C(O)C(F)(F)F | 123.6%
CN(C)c1ccc(CNC2=NCCCN2)cc1.I | 13.13%
C1CCC(c2nnc3sc(C4CCCO4)nn23)C1 (configuration not stated) | 107.8%
CCNc1cc2c(nn1)CCN(C(=O)c1ccc(NC3CC3)nc1)C2 | 18.68%
O=C(C1CCOCC1)N1C[C@H](OCc2cccnc2)[C@H]2COC[C@H]21 | 112.8%
CS(=O)(=O)Nc1ccc(-n2c(CCCO)nc3ccccc32)cn1 | -0.6251%
CC(C)N(C)C(=O)c1ccc(Cl)c(NC(=O)COCC2CC2)c1 | -4.037%
O=C(c1c[nH]c2ncccc12)N(Cc1ccco1)C1CCCC1 | 4.323%
COC(=O)c1cccc(-c2nc(CC3CCN(C)CC3)no2)c1 | -1.18%
COCCC1(CO)CCCN(Cc2ccc(C#N)cc2)C1 (configuration not stated) | 0.3825%
COCc1cc(O)nc(C2CCCN(Cc3ccc(OC)cc3)C2)n1 (configuration not stated) | 126.6%
Cc1nccn1CCN(C)C(=O)c1cn(CC2CCCCC2)nn1 | 121.2%
Cc1ccc(CN2CCC3(CC(=O)N(c4cccc(F)c4)C3)C2)o1.O=C(O)C(F)(F)F (configuration not stated) | 18.19%
Cc1nn(C)c(N(C)C)c1CNC1CCc2cc(F)ccc21.Cl (configuration not stated) | 58.09%
O=C(c1cccnc1-n1cncn1)N1CCN(CC(F)(F)F)CC1 | -6.052%
O=S(=O)(NCC(O)c1cccs1)c1ccccc1Cl (configuration not stated) | 2.157%
Cn1cnc2c1C(C(=O)N1CCOCC1)N(C(=O)c1ccccc1)CC2 (configuration not stated) | 1.78%
O=C(c1ccoc1)N1CCCN(C(=O)c2ccc(C3CCCN3)s2)CC1 (configuration not stated) | 16.47%

Compound | Percent Effect
c1ccc2c(c1)CC(n1ccnc1-c1cc3n(n1)CCCNC3)CO2 (configuration not stated) | 3.87%
Cc1nc(CNC2CCc3nc(C(C)C)nn3C2)oc1C (configuration not stated) | 22.08%
CN1CCN(S(=O)(=O)c2cccc(C#N)c2)c2ccc(F)cc21 | 4.028%
CCN1CCN(c2ccc(F)cc2C(C)NCc2ccccn2)CC1 (configuration not stated) | 9.781%
Cn1nnc2c1C(COCC1CC1)CN(C(=O)CC1=CCCCC1)C2 (configuration not stated) | -19.61%
Cc1ncc(-c2ccnc(SCCN)n2)c(-c2ccco2)n1 | 79.73%
CCOc1ccccc1CCNC(=O)NCC(O)c1ccsc1 (configuration not stated) | -9.165%
COCCN(C)C(=O)Nc1ccc(C(=O)NCCC(=O)OC)cc1 | 9.449%
Cc1ccc(-c2nc(CN3CCN(CCO)CC3)co2)cc1 | 88.55%
Cn1cc(CN2CCC(CCC(=O)NC3CC3)CC2)cn1 | -12.61%
C[C@@H]1CN(S(=O)(=O)c2ccc(F)cc2F)C[C@]1(C)O | 4.198%
CCCOc1ccc(C(=O)N2CC[C@H]3CC[C@@H](C2)N3)cc1Cl | -21.75%
CC1CN(c2ccc(CNC(=O)NCc3ccoc3)cn2)CCO1 (configuration not stated) | 4.131%
CC(C)c1cc(C(=O)NCCn2nnc3ccccc32)no1 | -3.58%
NC(=O)Cn1ccc(NC(=O)C2(c3cccc(Cl)c3)CC2)n1 | -4.273%
Clc1ccc(N2CCC(C3CCN(Cc4cccnc4)CC3)C2)nc1 (configuration not stated) | 4.175%
CCC(=O)Nc1cc(Br)cnc1OCC(F)(F)F | -13.83%
OC1(CN2CCCC2)COCCN(c2nccs2)C1 (configuration not stated) | -1.349%
CCc1nc(C)c(C(=O)NCCN2CCCC2)s1 | 119.2%
CN(CCO)Cc1nnc(C2CCN(C(=O)c3cccnc3)CC2)n1C | -5.743%
CCCc1nc(CN2CCN(Cc3noc(CCC)n3)CC2)no1 | 0.9498%
CCCc1nnc(N2CCC(N3CCCCCC3)CC2)o1 | 12.1%
Cc1cnn(CC2CCCN2C(=O)c2cccc(-n3ccc(C)n3)c2)c1 (configuration not stated) | 119%
O=C(Cc1cccs1)N1CCOCC1CO (configuration not stated) | -3.953%
CC(C)COC(C)C(=O)NCc1ccc(Cn2ccnc2)cc1 (configuration not stated) | 0.5486%
Cc1cccn2c(=O)cc(CSCC(=O)Nc3nnc(C(C)C)s3)nc12 | 100.1%

Compound | Percent Effect
c1ccc2oc(NC3CCCN(Cc4noc(C5CC5)n4)C3)nc2c1 (configuration not stated) | 2.188%
CC(C)c1noc(CN(C)C(c2ccc(F)cc2)c2cccnc2)n1 (configuration not stated) | 7.35%
CSCCCN1C(=O)CC[C@H]2CN(Cc3ncc[nH]3)CC[C@H]21 | -3.327%
COCCCN1C(=O)CC[C@H]2CN(c3cc(C(N)=O)ccn3)CC[C@H]21 | -7.921%
c1ccc2oc(CN3CCCCC3Cn3cncn3)nc2c1 (configuration not stated) | 109.3%
CCOc1ccc(C(=O)CCC(=O)NCCc2nncn2CC)cc1C | -15.05%
CC(C)c1nc2n(n1)CC(Nc1ncnc3c1CCC3)CC2 (configuration not stated) | -10.8%
CCOc1ccccc1C(C(=O)O)N(C)Cc1cc(C)[nH]n1 (configuration not stated) | 105.4%
CC(O)CN(C)S(=O)(=O)c1ccc(C#N)cc1F (configuration not stated) | -5.528%
Cc1nc(C(C)(C)NC(=O)Nc2ccc(C#N)cc2)no1 | 2.937%
COc1ccccc1-c1noc(CNc2ccc(F)cc2OCCO)n1 | 0.4936%
CC1CCCN(S(=O)(=O)NCCCn2ccc3ccccc32)C1 (configuration not stated) | -2.865%
CSCc1noc(Cn2ccc3ccccc3c2=O)n1 | 6.504%
CC(=O)c1cccc(NC(=O)CCn2nc(-c3cccs3)oc2=O)c1 | 94.26%
COc1ccccc1CCNC(=O)N1CCC(n2cncn2)CC1 | 106.2%
O=C(O)C(F)(F)F.O=C(O)C(F)(F)F.c1c(CN2CCCC2)nc2n1CCN(CC1CC1)C2 | -6.407%
CC(=O)c1c(F)cccc1NC1CCN(C(=O)C2CCCCC2)CC1 | 1.543%
Nc1cc(-c2cncnc2C2CCN(C(=O)c3ccccc3)C2)ccn1 (configuration not stated) | 132.6%
CNC(=O)c1ccnc(N2CCCC(COc3cccc(C)c3)C2)c1 (configuration not stated) | -58.5%
O=C(O)C(F)(F)F.O=C(c1ccsc1)N1CCc2onc(COc3ccccn3)c2C1 | -81.7%
Cc1nnc(CN2CCCC2c2ccsc2)o1 (configuration not stated) | 42.12%
CC(=O)N1CCC(c2nc3ccc(-c4cccc(F)c4)cn3n2)CC1 | 114.3%
O=C1CC(c2cccc(O)c2)c2c(c(C(=O)O)cn2-c2ccccc2)N1 (configuration not stated) | 2.755%
COc1ccc(F)c(F)c1C(=O)N1C[C@@H](CN(C)CCO)[C@@H](CO)C1 | -3.681%
